About 190 (3.5%) of roughly 5,400 compounds showed an effect of 50% or more. The entries come from a sample that favours strong results as a whole.
System: Vero-E6
Assay: primary screen, phospholipidosis by LipidTOX staining; higher = more effect of the substance
Details: 10 µM
Description: To measure drug-induced PLD in Vero-E6 cells, we used the HCS LipidTOX Red Phospholipidosis Detection Reagent (Invitrogen, #H34351), which is non-toxic to cell growth and remains well retained after aldehyde fixation. In this setup, compounds (at 10 μM concentration) and controls (amiodarone: 10 μM concentration; DMSO: 0.1 v/v %) were added to clear-bottom, 384-well plates (PhenoPlate 384-well, black, optically clear flat bottom, tissue-culture treated, Revvity #6057302) using the Echo Liquid Handler (Labcyte).

Row | SMILES | result_ITMP
1 | C[C@H]1CCC/C=C/[C@@H]2C[C@H](O)C[C@H]2[C@H](O)/C=C/C(=O)O1 | -2.38%
2 | C#C[C@]1(O)CC[C@H]2[C@@H]3CCC4=CC(=O)CC[C@]4(C)[C@H]3CC[C@@]21C | -7.32%
3 | CCCOC(C(=O)OC1CCN(C)CC1)(c1ccccc1)c1ccccc1 | 63.8%
4 | Cc1onc(O)c1C[C@H](N)C(=O)O [R4A_0004356_001 / SPE_K92493880] | -0.72%
5 | COC(=O)C[C@](O)(CCC(C)(C)O)C(=O)O[C@@H]1C(OC)=C[C@]23CCCN2CCc2cc4c(cc2[C@H]13)OCO4 | -10.1%
6 | C[C@@H]1CN([C@H]2CC[C@](C#N)(c3ccc(F)cc3)CC2)CC[C@]1(C(=O)O)c1ccccc1 | -9.01%
7 | CN1C[C@H](CNC(=O)OCc2ccccc2)C[C@@H]2c3cccc4c3c(cn4C)C[C@H]21 | 61.8%
8 | C[N@+]1(CC2CC2)CC[C@]23c4c5ccc(O)c4O[C@H]2C(=O)CC[C@@]3(O)[C@H]1C5 | 0.23%
9 | C=CC[C@]1(O)CC[C@H]2[C@@H]3CCC4=CCCC[C@@H]4[C@H]3CC[C@@]21C | 0.46%
10 | COc1cc2c(cc1OC)[C@@]13CCN4CC5=CCO[C@H]6CC(=O)N2[C@H]1[C@H]6[C@H]5C[C@H]43 | 1.12%
11 | CN1[C@@H]2CC[C@H]1C[C@@H](OC(=O)c1cc(Cl)cc(Cl)c1)C2 | 9.65%
12 | CN(CCc1ccc(Cl)c(Cl)c1)CCN1CCCC1 | 51.3%
13 | CC(=O)OC[C@]12CCC(C)=C[C@H]1O[C@@H]1[C@H](O)[C@@H](OC(C)=O)[C@@]2(C)[C@]12CO2 | -25.8%
14 | Oc1ccc2c3c1O[C@H]1c4[nH]c5ccccc5c4C[C@@]4(O)[C@@H](C2)N(CC2CC2)CC[C@]314 | 37.4%
15 | CCN1C[C@]2(COC(=O)c3ccccc3N3C(=O)C[C@H](C)C3=O)CC[C@H](OC)[C@@]34[C@@H]5C[C@H]6[C@H](OC)[C@@H]5[C@](O)(C[C@@H]6OC)[C@@](O)([C@@H](OC)[C@H]23)[C@@H]14 | 0.37%

From PMC13083723 (Patterns, 2026)
